# Data as given in PubChem BioAssay (NCI).
# This is part of a sample that, as a whole, favours compounds with a hit. Of some 79,000 tested, about 15% had one in any assay. Values without a mark were called inactive. Activity calls are given as the source filed them. Cut-off read from the data, not from the text of the source: active = growth inhibition above about 70%; inactive = the rest.
# Key:
# [1] = NCI Yeast Anticancer Drug Screen. Data for the rad52 strain (AID 147);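 note: 0% = growth of vehicle-treated control cultures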; settings: S. cerevisiae rad52 mutant growth inhibition, active compounds read high
# In short: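 Read-out: growth inhibition versus vehicle-treated controls. Cells were a DNA repair-deficient yeast strain treated with compounds.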
# [2] = NCI Yeast Anticancer Drug Screen. Data for the wt1 strain (AID 149);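 note: 0% = growth of vehicle-treated wt1 cultures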; settings: S. cerevisiae wt1 strain (SPY 50644) growth inhibition, active compounds read high
# In short: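 Compounds are added to wt1 yeast cultures. Growth is then measured. Inhibition is expressed relative to vehicle-treated controls.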
# [3] = NCI Yeast Anticancer Drug Screen. Data for the rad50EPP+ strain (AID 151);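 note: 0% = growth of vehicle-treated control cultures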; settings: S. cerevisiae rad50 mutant strain, active compounds read high
# In short: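 Growth inhibition read against vehicle controls in rad50EPP+ yeast, a strain altered in DNA damage repair, after compound exposure.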
# [4] = NCI Yeast Anticancer Drug Screen. Data for the mgt1 strain (AID 153); settings: S. cerevisiae mgt1 mutant growth inhibition, active compounds read high
# In short: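 mgt1 yeast grown with test compound; read-out is growth inhibition versus vehicle-treated cultures.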
# [5] = NCI Yeast Anticancer Drug Screen. Data for the rad50 strain (AID 155);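 note: 0% = growth of vehicle-only cultures of the same strain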; settings: S. cerevisiae rad50 strain growth inhibition, active compounds read high
# In short: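 Inhibition values express reduced yeast growth in compound-treated cultures relative to vehicle-treated controls.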
# [6] = NCI Yeast Anticancer Drug Screen. Data for the mec2-1 strain (AID 157); settings: S. cerevisiae mec2-1 strain, active compounds read high
# In short: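 Yeast mec2-1 mutant treated with compound. Readout: growth inhibition vs vehicle controls.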
# [7] = NCI Yeast Anticancer Drug Screen. Data for the rad14 strain (AID 159);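 note: 0% = growth of vehicle-treated control cultures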; settings: S. cerevisiae rad14 strain growth inhibition, active compounds read high
# In short: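 A mutant yeast strain defective in DNA damage repair is treated with compound; inhibition of its growth is scored against untreated, vehicle-exposed cultures.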
# [8] = NCI Yeast Anticancer Drug Screen. Data for the sgs1 mgt1 strain (AID 161);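 note: 0% = growth of cultures given vehicle only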; settings: S. cerevisiae sgs1 mgt1 strain, active compounds read high
# In short: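 Read-out: growth inhibition vs vehicle controls. Cells: mutant yeast strain deficient in DNA damage repair.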
# [9] = NCI Yeast Anticancer Drug Screen. Data for the CLN2oe strain (AID 163);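 note: 0% = growth of vehicle-only control cultures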; settings: S. cerevisiae CLN2oe strain, active compounds read high
# In short: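 Read-out: yeast growth inhibition, expressed relative to vehicle-only controls. The strain bears an engineered cell-cycle alteration.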
# [10] = NCI Yeast Anticancer Drug Screen. Data for the bub3 strain (AID 167); settings: S. cerevisiae bub3 mutant strain, active compounds read high
# In short: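 Steps: expose the mutant yeast strain to compound; grow alongside vehicle-treated cultures; measure growth; express inhibition against the vehicle cultures.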
# [11] = NCI Yeast Anticancer Drug Screen. Data for the wt2 strain (AID 169);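 note: 0% = growth of vehicle-treated yeast cultures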; settings: S. cerevisiae wt2 strain growth inhibition, active compounds read high
# In short: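 Read-out: growth inhibition versus vehicle-treated control cultures after compound exposure of the yeast strain.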
# [12] = NCI Yeast Anticancer Drug Screen. Data for the mlh1 strain (AID 171);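 note: 0% = growth of vehicle-treated control cultures of the same strain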; settings: S. cerevisiae mlh1 strain growth inhibition, active compounds read high
# In short: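 Read-out: growth inhibition versus vehicle controls. Strain: engineered yeast with a defined DNA repair or cell cycle defect, compound-treated.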
# [13] = NCI Yeast Anticancer Drug Screen. Data for the sgs1 strain (AID 173);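 note: 0% = growth of vehicle-only control cultures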; settings: S. cerevisiae sgs1 mutant, active compounds read high
# In short: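 Read-out: yeast growth inhibition relative to vehicle controls, following compound exposure of a strain with a defined DNA repair/cell cycle alteration.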
# [14] = NCI Yeast Anticancer Drug Screen. Data for the mlh1 rad18 strain (AID 175); settings: S. cerevisiae mlh1 rad18 strain growth inhibition, active compounds read high
# In short: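 Yeast w/ defined DNA-repair lesions; compound exposure; growth vs vehicle controls → % inhibition.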
# [15] = NCI Yeast Anticancer Drug Screen. Data for the rad18 strain (AID 177); settings: S. cerevisiae rad18 mutant growth inhibition, active compounds read high
# In short: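 Readout: growth inhibition vs vehicle controls. Cells: genetically altered yeast strain, DNA repair defect.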
# [16] = at 5.0 µM (retest, dose inferred, filed as 0.5)
# [17] = at 50.0 µM (retest, dose inferred, filed as 5.0)
compound,measurement,setting,value
O=C1C(=O)c2ccccc2C(O)=C1C(C1=C(O)c2ccccc2C(=O)C1=O)c1ccc(Cl)cc1,growth inhibition,[1]; at 1.2 µM,9%
same,growth inhibition,[1]; at 3.7 µM,26%
same,growth inhibition,[1]; at 11.0 µM,62%
same,growth inhibition,[1]; at 33.0 µM,60%
same,growth inhibition,[1]; at 100.0 µM,48%
same,growth inhibition,[2]; at 1.2 µM,4%
same,growth inhibition,[2]; at 3.7 µM,8%
same,growth inhibition,[2]; at 11.0 µM,31%
same,growth inhibition,[2]; at 33.0 µM,32%
same,growth inhibition,[2]; at 100.0 µM,29%
same,growth inhibition,[3]; at 1.2 µM,7%
same,growth inhibition,[3]; at 3.7 µM,28%
same,growth inhibition,[3]; at 11.0 µM,51%
same,growth inhibition,[3]; at 33.0 µM,48%
same,growth inhibition,[3]; at 100.0 µM,30%
same,growth inhibition,[4]; at 1.2 µM,4%
same,growth inhibition,[4]; at 3.7 µM,9%
same,growth inhibition,[4]; at 11.0 µM,64%
same,growth inhibition,[4]; at 33.0 µM,75% (active)
same,growth inhibition,[4]; at 100.0 µM,69%
same,growth inhibition,[5]; at 1.2 µM,11%
same,growth inhibition,[5]; at 3.7 µM,18%
same,growth inhibition,[5]; [16],-7%
same,growth inhibition,[5]; at 11.0 µM,51%
same,growth inhibition,[5]; at 33.0 µM,41%
same,growth inhibition,[5]; [17],73% (active)
same,growth inhibition,[5]; at 50.0 µM,92.5% (active)
same,growth inhibition,[5]; at 100.0 µM,31%
same,growth inhibition,[6]; at 1.2 µM,10%
same,growth inhibition,[6]; at 3.7 µM,18%
same,growth inhibition,[6]; [16],-5%
same,growth inhibition,[6]; at 11.0 µM,60%
same,growth inhibition,[6]; at 33.0 µM,63%
same,growth inhibition,[6]; [17],-6%
same,growth inhibition,[6]; at 50.0 µM,72.2% (active)
same,growth inhibition,[6]; at 100.0 µM,65%
same,growth inhibition,[7]; at 1.2 µM,5%
same,growth inhibition,[7]; at 3.7 µM,-6%
same,growth inhibition,[7]; at 11.0 µM,28%
same,growth inhibition,[7]; at 33.0 µM,32%
same,growth inhibition,[7]; at 100.0 µM,15%
same,growth inhibition,[8]; [16],-2%
same,growth inhibition,[8]; [17],21%
same,growth inhibition,[8]; at 50.0 µM,60.1%
same,growth inhibition,[9]; at 1.2 µM,3%
same,growth inhibition,[9]; at 3.7 µM,12%
same,growth inhibition,[9]; at 11.0 µM,60%
same,growth inhibition,[9]; at 33.0 µM,66%
same,growth inhibition,[9]; at 100.0 µM,63%
same,growth inhibition,[10]; at 1.2 µM,-1%
same,growth inhibition,[10]; at 3.7 µM,5%
same,growth inhibition,[10]; [16],-3%
same,growth inhibition,[10]; at 11.0 µM,55%
same,growth inhibition,[10]; at 33.0 µM,66%
same,growth inhibition,[10]; [17],34%
same,growth inhibition,[10]; at 50.0 µM,80% (active)
same,growth inhibition,[10]; at 100.0 µM,50%
same,growth inhibition,[11]; at 1.2 µM,4%
same,growth inhibition,[11]; at 3.7 µM,15%
same,growth inhibition,[11]; at 11.0 µM,50%
same,growth inhibition,[11]; at 33.0 µM,54%
same,growth inhibition,[11]; at 100.0 µM,46%
same,growth inhibition,[12]; at 1.2 µM,6%
same,growth inhibition,[12]; at 3.7 µM,13%
same,growth inhibition,[12]; at 11.0 µM,58%
same,growth inhibition,[12]; at 33.0 µM,62%
same,growth inhibition,[12]; at 100.0 µM,56%
same,growth inhibition,[13]; at 1.2 µM,16%
same,growth inhibition,[13]; at 3.7 µM,39%
same,growth inhibition,[13]; at 11.0 µM,74% (active)
same,growth inhibition,[13]; at 33.0 µM,72% (active)
same,growth inhibition,[13]; at 100.0 µM,63%
same,growth inhibition,[14]; [16],-5%
same,growth inhibition,[14]; [17],42%
same,growth inhibition,[14]; at 50.0 µM,86.2% (active)
same,growth inhibition,[15]; at 1.2 µM,23%
same,growth inhibition,[15]; at 3.7 µM,38%
same,growth inhibition,[15]; at 11.0 µM,70% (active)
same,growth inhibition,[15]; at 33.0 µM,64%
same,growth inhibition,[15]; at 100.0 µM,49%
